About 83,000 compounds went through this panel and 20% of them were active in at least one assay; those are over-represented in the sample as a whole.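 Activity criterion: percent growth below 10, measured after cells in 96-well plates were exposed to a single compound concentration for 48 hours.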 The source made the active and inactive calls.
Assays:
Test in all cases: NCI-60 one-dose screen, 48 h (100 = growth as untreated, 0 = no growth, -100 = all killed)
Conditions in all cases: 10 µM unless noted
NCI-H23 lung = tested on: NCI-H23 lung
NCI-H226 lung = tested on: NCI-H226 lung
NCI-H322M lung = tested on: NCI-H322M lung
HOP-62 NSCLC = tested on: HOP-62 NSCLC
NCI-H460 lung = tested on: NCI-H460 lung
HOP-92 NSCLC = tested on: HOP-92 NSCLC
NCI-H522 lung = tested on: NCI-H522 lung
A549/ATCC NSCLC = tested on: A549/ATCC NSCLC
786-0 renal = tested on: 786-0 renal
COLO 205 colon = tested on: COLO 205 colon

Measured: growth

CC(=O)O[C@H]1CC[C@@]2(C)C(=CC[C@@H]3[C@@H]2CC[C@]2(C)C(Cl)=C(c4nc5ccc(Cl)cn5c4NC(C)(C)C)C[C@@H]32)C1
inactive: NCI-H23 lung 88.1% | NCI-H226 lung 92.3% | NCI-H322M lung 96.1% | HOP-62 NSCLC 90.8% | NCI-H460 lung 99.9% | HOP-92 NSCLC 15.6% | NCI-H522 lung 86.8% | A549/ATCC NSCLC 89.5% | 786-0 renal 85% | COLO 205 colon 103%

CCOc1ccc(-c2cc(C3(S(=O)(=O)c4ccc(C)cc4)CC=CC3)on2)cc1
inactive: NCI-H23 lung 73.2% | NCI-H226 lung 47.7% | NCI-H322M lung 96.4% | HOP-62 NSCLC 85.9% | NCI-H460 lung 91.1% | HOP-92 NSCLC 86.1% | NCI-H522 lung 70.6% | A549/ATCC NSCLC 92.8% | 786-0 renal 102% | COLO 205 colon 95.5%

C=C1C(=O)O[C@H]2[C@H]1CC/C(COC(=O)NCc1ccc(Cn3c(=O)sn(CCCC)c3=O)cc1)=C\CC[C@@]1(C)O[C@@H]21
active: HOP-92 NSCLC -6.79% | NCI-H522 lung -55.8% | COLO 205 colon -25%
inactive: NCI-H23 lung 80.8% | NCI-H226 lung 78.5% | NCI-H322M lung 105% | HOP-62 NSCLC 91.6% | NCI-H460 lung 95.4% | A549/ATCC NSCLC 93.5% | 786-0 renal 41.8%

COc1ccc(C(=O)/C=C/Nc2cc(-c3ccccc3)nn2-c2ccccc2)cc1
inactive: NCI-H23 lung 90% | NCI-H226 lung 79.8% | NCI-H322M lung 93.2% | HOP-62 NSCLC 102% | NCI-H460 lung 98% | HOP-92 NSCLC 80.8% | NCI-H522 lung 82.7% | A549/ATCC NSCLC 91.4% | 786-0 renal 89% | COLO 205 colon 110%

CN1CCN(CC(=O)N(C)c2ccc(N=C(c3ccccc3)c3c(O)[nH]c4ccc([N+](=O)[O-])cc34)cc2)CC1
inactive: NCI-H23 lung 80.4% | NCI-H226 lung 61.9% | NCI-H322M lung 82.4% | HOP-62 NSCLC 85.1% | NCI-H460 lung 54.5% | HOP-92 NSCLC 87.9% | NCI-H522 lung 86.8% | A549/ATCC NSCLC 46.7% | 786-0 renal 44.3% | COLO 205 colon 28.6%

O=C(/C=C/c1ccco1)Nc1ncc(Cc2ccc(F)cc2)s1
active: NCI-H460 lung 6.54% | NCI-H522 lung -2.92% | COLO 205 colon 4.77%
inactive: NCI-H23 lung 23.4% | NCI-H226 lung 51.8% | NCI-H322M lung 47.2% | HOP-62 NSCLC 25.8% | HOP-92 NSCLC 90.5% | A549/ATCC NSCLC 23.9% | 786-0 renal 38.4%

CN1C(=O)N(C)C2C1NN=c1s/c(=C\c3ccc(F)cc3)c(=O)n12 (stereo not given)
inactive: NCI-H23 lung 50.8% | NCI-H226 lung 62.9% | NCI-H322M lung 53.6% | HOP-62 NSCLC 46.7% | NCI-H460 lung 13% | HOP-92 NSCLC 47% | A549/ATCC NSCLC 24.8% | 786-0 renal 40.7% | COLO 205 colon 12.5%
active: NCI-H522 lung 2.08%

Cc1ccccc1NC(=O)c1sc2nc3c(cc2c1N)CCCC3
inactive: NCI-H23 lung 47.2% | NCI-H226 lung 63.4% | NCI-H322M lung 51.1% | HOP-62 NSCLC 27.4% | NCI-H460 lung 11% | HOP-92 NSCLC 17.3% | NCI-H522 lung 11.1% | A549/ATCC NSCLC 34.3% | 786-0 renal 33.7% | COLO 205 colon 15.5%

CN(C)CCOc1ccc(/C(=C(/CCCCCCCCCC[P+](c2ccccc2)(c2ccccc2)c2ccccc2)c2ccccc2)c2ccccc2)cc1
active: NCI-H23 lung -83.2% | NCI-H226 lung -53.2% | NCI-H322M lung -96.6% | HOP-62 NSCLC -66% | NCI-H460 lung -79.2% | HOP-92 NSCLC -84.3% | NCI-H522 lung -75.1% | A549/ATCC NSCLC -64.3% | 786-0 renal -76.6% | COLO 205 colon -64%

Nc1nc(Nc2ccc([N+](=O)[O-])cc2O)nc(C(Cl)(Cl)Cl)n1
inactive: NCI-H23 lung 80.1% | NCI-H226 lung 90.2% | NCI-H322M lung 96.9% | HOP-62 NSCLC 80% | NCI-H460 lung 90.2% | HOP-92 NSCLC 49.4% | NCI-H522 lung 10.9% | A549/ATCC NSCLC 82.4% | 786-0 renal 97.1% | COLO 205 colon 107%

[2H]C([2H])([2H])Oc1c(F)cccc1/C=C/C(=O)/C=C(O)/C=C/c1cccc(F)c1OC([2H])([2H])[2H]
inactive: NCI-H23 lung 86.1% | NCI-H226 lung 108% | NCI-H322M lung 102% | HOP-62 NSCLC 110% | NCI-H460 lung 99.1% | HOP-92 NSCLC 89.4% | NCI-H522 lung 87.4% | A549/ATCC NSCLC 90.9% | 786-0 renal 103% | COLO 205 colon 114%

CN1CCN(Cc2ccc(NC(=O)c3cncc(C#Cc4cnc(N)c5ncccc45)c3)cc2Cl)CC1
inactive: NCI-H23 lung 57.3% | NCI-H226 lung 56.5% | NCI-H322M lung 116% | HOP-62 NSCLC 89.8% | HOP-92 NSCLC 75.6% | NCI-H522 lung 85.2% | A549/ATCC NSCLC 74.7% | COLO 205 colon 70.3%
active: NCI-H460 lung 3.07% | 786-0 renal -78.2%

CN1CCN(CCCNC(=O)c2c3c(n4ccccc24)C(=O)c2ncccc2C3=O)CC1
inactive: NCI-H226 lung 33.7% | HOP-62 NSCLC 25.8% | HOP-92 NSCLC 14.9% | 786-0 renal 28.5%
active: NCI-H23 lung -24.3% | NCI-H322M lung -23.9% | NCI-H460 lung -60.1% | NCI-H522 lung -43.4% | A549/ATCC NSCLC -25.5% | COLO 205 colon -73%

From PubChem BioAssay (NCI)
